Results on 20 compounds are retold here after PubChem BioAssay (NCI).

About 79,000 compounds went through this panel and 15% of them were active in at least one assay; those are over-represented in the sample as a whole. A number with no mark means an inactive call. Activity calls are given as the source filed them. Rule as the data show it: active = growth inhibition above about 70%; inactive = the rest.

Assay [1] in a line: NCI Yeast Anticancer Drug Screen. Data for the rad50 strain (AID 155).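 Also: 0% = growth of vehicle-only cultures of the same strain.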 The settings on record: S. cerevisiae rad50 strain growth inhibition; at 50.0 µM; active compounds read high. Put shortly:
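Relative growth inhibition (compound vs vehicle) was measured in yeast with a defined repair-gene alteration.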

The nature of assay [2]: NCI Yeast Anticancer Drug Screen. Data for the mec2-1 strain (AID 157). Conditions: S. cerevisiae mec2-1 strain, at 50.0 µM, active compounds read high. The gist of the method: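 Vehicle-treated cultures served as reference for growth inhibition of compound-exposed mec2-1 yeast.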
Assay [3] can be described thus: NCI Yeast Anticancer Drug Screen. Data for the sgs1 mgt1 strain (AID 161).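 Also: 0% = growth of cultures given vehicle only.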 Conditions: S. cerevisiae sgs1 mgt1 strain, at 50.0 µM, active compounds read high. Put shortly: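 Inhibition of yeast growth, normalised to vehicle-treated controls, is reported for a strain bearing genetic alterations in DNA damage repair.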
The nature of assay [4]: NCI Yeast Anticancer Drug Screen. Data for the cln2 rad14 strain (AID 165).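 Also: 0% = growth equal to vehicle treated cultures.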 The settings on record: S. cerevisiae cln2 rad14 strain, at 50.0 µM, active compounds read high. The gist of the method:
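Each compound was tested on cln2 rad14 yeast. Inhibition of growth was calculated against vehicle-exposed controls.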

Assay [5] in a line: NCI Yeast Anticancer Drug Screen. Data for the bub3 strain (AID 167). The settings on record: S. cerevisiae bub3 mutant strain, at 50.0 µM, active compounds read high. The gist of the method:
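Screening used yeast with an engineered genetic alteration affecting cell cycle control. Compound-exposed cultures were compared with vehicle cultures, and reduced growth was taken as inhibition.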

Assay [6] is described as follows: NCI Yeast Anticancer Drug Screen. Data for the mlh1 rad18 strain (AID 175). Conditions: S. cerevisiae mlh1 rad18 strain growth inhibition; at 50.0 µM; active compounds read high. Put shortly: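 Vehicle-treated cultures served as the reference for growth inhibition in a yeast strain carrying DNA damage repair alterations exposed to each compound.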

In the case of `CCC(=O)N/N=C(\N)N[N+](=O)[O-]`, the growth inhibition in assay [1] is -16.1%; in assay [2], -6.55%; in assay [3] it was -20.5%; in assay [4], -83.6%; in assay [5], -3.1%; in assay [6] it was -9.65%.
Consider `Cc1ccc(C(=O)C(C)N)cc1C` (stereo not given), for which the growth inhibition was -13.6% in assay [1]; -13% in assay [2]; -17.8% in assay [3]; 15.2% in assay [4]; 1.6% in assay [5]; 22.4% in assay [6].
Turning to `CCOP(=O)(OCC)Oc1c(Cl)c(Cl)c(Cl)c(Cl)c1Cl`, the growth inhibition is 70.3% (active) in assay [1]; 47.4% in assay [2]; 86% (active) in assay [3]; 28.4% in assay [4]; 23.9% in assay [5]; 78.5% (active) in assay [6].
Take `O=P(c1ccccc1)(c1ccccc1)c1ccccc1.O=P(c1ccccc1)(c1ccccc1)c1ccccc1.O=S(=O)(O)O.[Fe]`: the growth inhibition was -8.3% in assay [1]; 3.45% in assay [2]; 9.35% in assay [3]; 17.6% in assay [4]; 23.6% in assay [5]; 8.2% in assay [6].
For `Nc1ccc2c(c1)Cc1cc(N)ccc1-2`, the growth inhibition was 60.2% in assay [1]; 15.3% in assay [2]; 57% in assay [3]; -3.75% in assay [4]; 37% in assay [5]; 12.1% in assay [6].
Consider `CC(=O)CCNC1(c2ccccc2)CCCCC1`, for which the growth inhibition was 3.6% in assay [1]; 2.95% in assay [2]; -2.65% in assay [3]; -0.65% in assay [4]; -2.5% in assay [5]; -2.9% in assay [6].
In the case of `S=C([SH2+])[SH2+].S=C([SH2+])[SH2+].[Pt+2].c1ccc(C[P+](c2ccccc2)(c2ccccc2)c2ccccc2)cc1`, the growth inhibition is 44.7% in assay [1]; 3.45% in assay [2]; 36.2% in assay [3]; -16.6% in assay [4]; 3.6% in assay [5]; -0.1% in assay [6].
As to `O=C1C=CC(=O)N1c1ccccc1Cl` (tested in a mixture with another compound), the growth inhibition in assay [1] was 20.2%; in assay [2], 4.15%; in assay [3], 20.5%; in assay [4] it was 4.2%; in assay [5] it was 21.2%; in assay [6], 6.7%.
For the compound `S=P1(c2ccccc2)C=C(N2CCCC2)CC1` (stereo not given), the growth inhibition was 20.4% in assay [1]; 20.2% in assay [2]; 16.6% in assay [3]; 1.7% in assay [4]; 11.7% in assay [5]; 20.4% in assay [6].
Consider `C[CH2][Pb]([CH2]C)([CH2]C)[N]1C(=O)c2c(Cl)c(Cl)c(Cl)c(Cl)c2C1=O`, for which the growth inhibition in assay [1] is 67.7%; in assay [2], 34.5%; in assay [3], 93.1% (active); in assay [4] it was 25.4%; in assay [5] it was 33.8%; in assay [6], 78.3% (active).
Regarding `COC(=O)CCSP(=S)(Oc1ccccc1)Oc1ccccc1`, the growth inhibition in assay [1] is -0.2%; in assay [2], 7.85%; in assay [3], 12.3%; in assay [4], 4.25%; in assay [5] it was 36.5%; in assay [6], 9.1%.
Regarding `CC1CN1C1c2ccccc2CC1O` (stereo not given), the growth inhibition in assay [1] was 1.2%; in assay [2], -13.2%; in assay [3], -11.8%; in assay [4], -15.4%; in assay [5], -20.3%; in assay [6], -8.95%.
For `Nc1cccc(SC2CC(=O)N(c3ccc(Cl)cc3C(=O)c3ccccc3)C2=O)c1` (stereo not given), the growth inhibition in assay [1] is 16.6%; in assay [2] it was -4.6%; in assay [3], 34.2%; in assay [4] it was 26.4%; in assay [5], 19.9%; in assay [6] it was 22.9%.
`c1ccc(C2(N3CCOCC3)CSC2)cc1`: the growth inhibition in assay [1] is -6.05%; in assay [2], -4.8%; in assay [3], 1.15%; in assay [4] it was -16.9%; in assay [5] it was -44.6%; in assay [6], -6.75%.
As to `COC(=O)C(C)N(CCCl)P1(=O)OCCCN1CCCl` (stereo not given), the growth inhibition is 49.2% in assay [1]; 24.8% in assay [2]; -6.15% in assay [3]; 8.7% in assay [4]; -20.6% in assay [5]; 20.6% in assay [6].
As to `C=C1C(=O)OC2/C=C(\C)CC/C=C(/C)CC(OC(=O)/C(=C/CO)CO)C12` (stereo not given), the growth inhibition in assay [1] was 6.3%; in assay [2], -11.6%; in assay [3] it was 14.7%; in assay [4] it was 13%; in assay [5], -6%; in assay [6], -54.7%.
As for `C[C@@H]1C[C@@H]2c3cccc4c3c(cn4CO)C[C@H]2N(C)C1`, the growth inhibition in assay [1] is 8.55%; in assay [2] it was -24.6%; in assay [3], 28.6%; in assay [4], 3.4%; in assay [5] it was 0.55%; in assay [6], 8.15%.
As to `CC(C)CNC12CN3CN(CN(C3)C1)C2`, the growth inhibition in assay [1] was -9.25%; in assay [2], -11.2%; in assay [3], -6%; in assay [4], -27.9%; in assay [5], -4.85%; in assay [6], -23.7%.
Turning to `C[Si](C)(C)CS(=O)[O-].[C-]#[O+].[C-]#[O+].[Fe+6].[c-]1[c-][c-][cH-][c-]1`, the growth inhibition in assay [1] was 0.1%; in assay [2] it was 8.8%; in assay [3], 20.7%; in assay [4], -12.2%; in assay [5] it was -3.85%; in assay [6], 6.65%.
Regarding `CC([Se])=Nc1ccc(Br)cc1`, the growth inhibition in assay [1] is 21.6%; in assay [2] it was 0.8%; in assay [3] it was -0.2%; in assay [4], -8.9%; in assay [5], -1.45%; in assay [6], 9.1%.
